Here are results for 18 compounds from PubChem BioAssay.

Structures are written as SMILES. Unmarked numbers belong to inactive results. Activity calls are given as the source filed them.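 The calls were made as follows: active = normalized viability below 100% at a tested concentration; inactive = the rest.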

The first experiment in a line: drug combination growth inhibition, ovarian cancer – cell-based, oncology-focused library, rucaparib conditional, profiling panel (AID 1508598). As to conditions: patient-derived ovarian cancer cells, CellTiter-Glo viability, 144 h; at 0.00488 µM; OCI-C5x cells; with rucaparib 10 µM; active compounds read low; 100% = cells with rucaparib alone. A general note: ATP-based viability assays read luminescence as a measure of living cells.
In the case of `N[C@@H]1CCCN(c2c(/C=C3\SC(=O)NC3=O)cccc2-c2ccccc2)C1`, the viability (as a rule, a read-out of living cells in per cent, often relative to untreated cells) is 119%.

As to `C[C@@H]1C[C@H]2[C@@H]3CCC4=CC(=O)C=C[C@]4(C)[C@]3(F)[C@H](O)C[C@]2(C)[C@]1(O)C(=O)CO`, the viability is 102%.

For the compound `Cc1cc2c(C(=O)NC[C@H](C)c3ccccc3)c(O)c(O)cc2c(O)c1-c1c(C)cc2c(C(=O)NC[C@H](C)c3ccccc3)c(O)c(O)cc2c1O`, the viability is 128%.

`Nc1nc(F)nc2c1ncn2[C@H]1O[C@H](CO)[C@@H](O)[C@@H]1O`: the viability is 112%.

As for `COc1cccc2c1C(=O)c1c(O)c3c(c(O)c1C2=O)C[C@@](O)(C(=O)CO)C[C@H]3O[C@H]1C[C@H](N)[C@@H](O)[C@H](C)O1`, the viability was 90.6% (active).

Regarding `C=C1/C(=C/C=C2\CCC[C@@]3(C)[C@H]2CC[C@H]3[C@H](C)/C=C/[C@@H](C)C(C)C)C[C@H](O)C[C@@H]1O`, the viability is 94% (active).

As for `CO[C@H]1C[C@H]2CC[C@@H](C)[C@@](O)(O2)C(=O)C(=O)N2CCCC[C@H]2C(=O)O[C@H]([C@H](C)C[C@@H]2CC[C@H](OP(C)(C)=O)[C@H](OC)C2)CC(=O)[C@H](C)/C=C(\C)[C@@H](O)[C@@H](OC)C(=O)[C@H](C)C[C@H](C)/C=C/C=C/C=C/1C`, the viability was 97.3% (active).

As for `C=CCNC1=C2C[C@@H](C)C[C@H](OC)[C@H](O)[C@@H](C)/C=C(\C)[C@H](OC(N)=O)[C@@H](OC)/C=C\C=C(\C)C(=O)NC(=CC1=O)C2=O`, the viability was 110%.

On to `CC[C@]1(O)C[C@@H]2CN(CCc3c([nH]c4ccccc34)[C@@](C(=O)OC)(c3cc4c(cc3OC)N(C=O)[C@@H]3C45CCN4CC=C[C@](CC)([C@H]45)[C@H](OC(C)=O)[C@]3(O)C(=O)OC)C2)C1` (stereo partly specified), for which the viability is 101%.

With `COc1cccc2c1C(=O)c1c(O)c3c(c(O)c1C2=O)C[C@@](O)(C(C)=O)C[C@H]3O[C@H]1C[C@H](N)[C@H](O)[C@H](C)O1`, the viability was 125%.

Consider `CCOc1ccc(Cc2cc([C@@H]3O[C@H](CO)[C@@H](O)[C@H](O)[C@@H]3O)ccc2Cl)cc1`, for which the viability was 108%.

For the compound `CC(=O)[C@]1(O)Cc2c(O)c3c(c(O)c2[C@H](O[C@H]2C[C@H](N)[C@H](O)[C@H](C)O2)C1)C(=O)c1ccccc1C3=O`, the viability is 104%.

In the case of `CCC1=CC2CN(C1)Cc1c([nH]c3ccccc13)[C@@](C(=O)OC)(c1cc3c(cc1OC)N(C)[C@H]1[C@@](O)(C(=O)OC)[C@H](OC(C)=O)[C@]4(CC)C=CCN5CC[C@@]31[C@H]54)C2` (stereo partly specified), the viability is 50.6% (active).

As for `CC(=O)O[C@H]1C(=O)[C@@]2(C)C([C@H](OC(=O)c3ccccc3)[C@]3(O)C[C@H](OC(=O)[C@H](O)[C@@H](NC(=O)c4ccccc4)c4ccccc4)C(C)=C1C3(C)C)[C@]1(OC(C)=O)CO[C@@H]1C[C@H]2O` (stereo partly specified), the viability was 75.3% (active).

`CO[C@H]1C[C@H]2CC[C@@H](C)[C@@](O)(O2)C(=O)C(=O)N2CCCC[C@H]2C(=O)O[C@H]([C@H](C)C[C@@H]2CC[C@H](OC(=O)C(C)(CO)CO)[C@H](OC)C2)CC(=O)[C@H](C)/C=C(\C)[C@@H](O)[C@@H](OC)C(=O)[C@H](C)C[C@H](C)/C=C/C=C/C=C/1C`: the viability is 88.7% (active).

In the case of `CO[C@H]1/C=C\C=C(\C)C(=O)NC2=CC(=O)C(NCCN(C)C)=C(C[C@@H](C)C[C@H](OC)[C@H](O)[C@@H](C)/C=C(\C)[C@@H]1OC(N)=O)C2=O`, the viability was 107%.

Turning to `CC(C)(C(=O)NCC(F)(F)C(F)(F)F)C(=O)N[C@H]1C(=O)Nc2ccccc2-c2ccccc21`, the viability is 114%.

Consider `CC1(C)O[C@@H]2C[C@H]3[C@@H]4CCC5=CC(=O)C=C[C@]5(C)[C@]4(F)[C@H](O)C[C@]3(C)[C@@]2(C(=O)CO)O1`, for which the viability is 106%.

Still in this experiment, the particulars now being: patient-derived ovarian cancer cells, CellTiter-Glo viability, 144 h; at 0.00488 µM; OCI-C5x cells; without rucaparib; active compounds read low.
For `N[C@@H]1CCCN(c2c(/C=C3\SC(=O)NC3=O)cccc2-c2ccccc2)C1`, the viability is 119%.

For `C[C@@H]1C[C@H]2[C@@H]3CCC4=CC(=O)C=C[C@]4(C)[C@]3(F)[C@H](O)C[C@]2(C)[C@]1(O)C(=O)CO`, the viability was 116%.

As to `Cc1cc2c(C(=O)NC[C@H](C)c3ccccc3)c(O)c(O)cc2c(O)c1-c1c(C)cc2c(C(=O)NC[C@H](C)c3ccccc3)c(O)c(O)cc2c1O`, the viability is 110%.

Turning to `Nc1nc(F)nc2c1ncn2[C@H]1O[C@H](CO)[C@@H](O)[C@@H]1O`, the viability was 120%.

For the compound `COc1cccc2c1C(=O)c1c(O)c3c(c(O)c1C2=O)C[C@@](O)(C(=O)CO)C[C@H]3O[C@H]1C[C@H](N)[C@@H](O)[C@H](C)O1`, the viability is 95.4% (active).

With `C=C1/C(=C/C=C2\CCC[C@@]3(C)[C@H]2CC[C@H]3[C@H](C)/C=C/[C@@H](C)C(C)C)C[C@H](O)C[C@@H]1O`, the viability was 104%.

Consider `CO[C@H]1C[C@H]2CC[C@@H](C)[C@@](O)(O2)C(=O)C(=O)N2CCCC[C@H]2C(=O)O[C@H]([C@H](C)C[C@@H]2CC[C@H](OP(C)(C)=O)[C@H](OC)C2)CC(=O)[C@H](C)/C=C(\C)[C@@H](O)[C@@H](OC)C(=O)[C@H](C)C[C@H](C)/C=C/C=C/C=C/1C`, for which the viability is 90.1% (active).

On to `C=CCNC1=C2C[C@@H](C)C[C@H](OC)[C@H](O)[C@@H](C)/C=C(\C)[C@H](OC(N)=O)[C@@H](OC)/C=C\C=C(\C)C(=O)NC(=CC1=O)C2=O`, for which the viability is 117%.

In the case of `CC[C@]1(O)C[C@@H]2CN(CCc3c([nH]c4ccccc34)[C@@](C(=O)OC)(c3cc4c(cc3OC)N(C=O)[C@@H]3C45CCN4CC=C[C@](CC)([C@H]45)[C@H](OC(C)=O)[C@]3(O)C(=O)OC)C2)C1` (stereo partly specified), the viability is 103%.

`COc1cccc2c1C(=O)c1c(O)c3c(c(O)c1C2=O)C[C@@](O)(C(C)=O)C[C@H]3O[C@H]1C[C@H](N)[C@H](O)[C@H](C)O1`: the viability was 152%.

Turning to `CCOc1ccc(Cc2cc([C@@H]3O[C@H](CO)[C@@H](O)[C@H](O)[C@@H]3O)ccc2Cl)cc1`, the viability was 106%.

With `CC(=O)[C@]1(O)Cc2c(O)c3c(c(O)c2[C@H](O[C@H]2C[C@H](N)[C@H](O)[C@H](C)O2)C1)C(=O)c1ccccc1C3=O`, the viability was 73.9% (active).

Consider `CCC1=CC2CN(C1)Cc1c([nH]c3ccccc13)[C@@](C(=O)OC)(c1cc3c(cc1OC)N(C)[C@H]1[C@@](O)(C(=O)OC)[C@H](OC(C)=O)[C@]4(CC)C=CCN5CC[C@@]31[C@H]54)C2` (stereo partly specified), for which the viability was 43.8% (active).

Regarding `CC(=O)O[C@H]1C(=O)[C@@]2(C)C([C@H](OC(=O)c3ccccc3)[C@]3(O)C[C@H](OC(=O)[C@H](O)[C@@H](NC(=O)c4ccccc4)c4ccccc4)C(C)=C1C3(C)C)[C@]1(OC(C)=O)CO[C@@H]1C[C@H]2O` (stereo partly specified), the viability is 71.2% (active).

For `CO[C@H]1C[C@H]2CC[C@@H](C)[C@@](O)(O2)C(=O)C(=O)N2CCCC[C@H]2C(=O)O[C@H]([C@H](C)C[C@@H]2CC[C@H](OC(=O)C(C)(CO)CO)[C@H](OC)C2)CC(=O)[C@H](C)/C=C(\C)[C@@H](O)[C@@H](OC)C(=O)[C@H](C)C[C@H](C)/C=C/C=C/C=C/1C`, the viability was 91.6% (active).

Consider `CO[C@H]1/C=C\C=C(\C)C(=O)NC2=CC(=O)C(NCCN(C)C)=C(C[C@@H](C)C[C@H](OC)[C@H](O)[C@@H](C)/C=C(\C)[C@@H]1OC(N)=O)C2=O`, for which the viability was 107%.

Turning to `CC(C)(C(=O)NCC(F)(F)C(F)(F)F)C(=O)N[C@H]1C(=O)Nc2ccccc2-c2ccccc21`, the viability is 117%.

With `CC1(C)O[C@@H]2C[C@H]3[C@@H]4CCC5=CC(=O)C=C[C@]5(C)[C@]4(F)[C@H](O)C[C@]3(C)[C@@]2(C(=O)CO)O1`, the viability is 117%.
